These results are taken from PubChem BioAssay (EPA / NIEHS).

The structures appear in SMILES notation. The source made the active and inactive calls. How the source made its calls: active means hit-call score of the fitted dose curve at least 0.9, where 1 is the maximum; inactive means score below 0.9.

Assay [1] is described as follows: ATG_GLI_CIS: Attagene CIS-FACTORIAL HepG2 Assay for human Zinc Finger Protein GLI1 (AID 2282945). To be noted: HepG2, Attagene cis-factorial reporter mRNA, GLI element; actives raise or lower the signal. The essentials: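 Bidirectional curve fits relative to DMSO, using reporter mRNA levels from RT-PCR plus capillary electrophoresis. Cells were HepG2 transiently carrying cis-regulated reporter constructs, harvested 24 h after dosing.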

In assay [2] the target is Bile acid receptor (Homo sapiens) (UniProt Q96RI1). Kind of assay: ATG_IR1_CIS: Attagene CIS-FACTORIAL HepG2 Assay for human Nuclear Receptor Subfamily 1 Group H Member 4 (NR1H4), IR1 submotif (AID 2282946). The note with it: IR1 reporter transcription, actives raise or lower the signal. The procedure, abridged:
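Cells (human HepG2) carry transiently transfected cis-promoter reporter transcription units. Compounds are incubated 24 h, total RNA is reverse-transcribed and amplified, and labelled fragments are resolved by capillary electrophoresis. Curves use DMSO as baseline.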

Assay [3] is described as follows: ATG_GRE_CIS: Attagene CIS-FACTORIAL HepG2 Assay for human Glucocorticoid Response Elements (GRE) (AID 2282947). The note with it: HepG2 GRE cis-reporter, Attagene multiplex mRNA; actives raise or lower the signal. The essentials:
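Assay uses human hepatoma HepG2 cells transfected with cis-promoter reporter units, exposed 24 h. mRNA from reporters detected by RT-PCR plus capillary electrophoresis; DMSO serves as negative control and baseline.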

Assay [4] in a line: ATG_ISRE_CIS: Attagene CIS-FACTORIAL HepG2 Assay for human Interferon Regulatory Factor 1 (IRF1) binding to an Interferon-Stimulated Response Element (ISRE) (AID 2282948). The note with it: HepG2 ISRE cis-reporter (Attagene), mRNA transcription readout; actives raise or lower the signal. The procedure, abridged:
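Transfected HepG2 (multiple reporter transcription units, cis elements) dosed 24 h. RNA → oligo(dT) RT → PCR → 6-FAM primer extension → HpaI → CE. DMSO = negative control/baseline.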

The nature of assay [5]: ATG_M_32_CIS: Attagene CIS-FACTORIAL HepG2 Assay for M32 Transcription Factor (Internal Marker) (AID 2282949).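 Further: background control marker of the multiplexed CIS panel rather than a real target.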 The note with it: HepG2 Attagene cis-factorial M32 reporter, mRNA; actives raise or lower the signal. The procedure, abridged:
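Internal background marker read-out: RT-PCR/capillary electrophoresis fluorescence of reporter transcripts from transiently transfected HepG2 cells after 24 h chemical exposure. Activity fitted bidirectionally relative to DMSO negative control.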

A short description of assay [6]: ATG_M_06_CIS: Attagene CIS-FACTORIAL HepG2 Assay for M06 Transcription Factor (Internal Marker) (AID 2282950). The note with it: HepG2 Attagene CIS-FACTORIAL M06 internal marker reporter; actives raise or lower the signal. The essentials:
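Measured 24 h post-dosing in transiently transfected HepG2 cells, this internal-marker endpoint reports reporter mRNA via RT-PCR with fluorescent primer extension and capillary electrophoresis. DMSO served as negative control and baseline for bidirectional fitting.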

For assay [7], the target named is Hepatocyte nuclear factor 6 (Homo sapiens) (UniProt Q9UBC0). Briefly: ATG_HNF6_CIS: Attagene CIS-FACTORIAL HepG2 Assay for human Hepatocyte Nuclear Factor 6 (HNF6) (AID 2282952). The note with it: HepG2 Attagene cis-factorial HNF6 reporter transcription; actives raise or lower the signal. The essentials:
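Transiently transfected HepG2 cells expressing cis-regulated reporter transcription units were exposed to chemical for 24 h in a 24-well format. Reporter transcript abundance was determined by fluorescence capillary electrophoresis.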

Assay [8] deals with Heat shock factor protein 1 (Homo sapiens) (UniProt Q00613). Briefly: ATG_HSE_CIS: Attagene CIS-FACTORIAL HepG2 Assay for human Heat Shock Transcription Factor 1 (HSE) (AID 2282953). To be noted: HepG2 HSE cis-reporter, Attagene RNA transcription; actives raise or lower the signal. The procedure, abridged: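 Reporter mRNA induction in HepG2 is measured 24 h after dosing, using transiently transfected multiplexed cis-regulated reporter units. Signal comes from capillary electrophoresis of labelled RT-PCR products, with DMSO as negative control.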

The nature of assay [9]: ATG_MRE_CIS: Attagene CIS-FACTORIAL HepG2 Assay for human Metal Responsive Element (MRE) (AID 2282954). To be noted: HepG2 MRE cis-reporter transcription, Attagene multiplex; actives raise or lower the signal. The procedure, abridged:
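After a 24 h chemical exposure, transiently transfected HepG2 cells yield RNA whose reporter sequences are amplified, FAM-labelled and sized by capillary electrophoresis. Curves are fitted bidirectionally relative to DMSO.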

For assay [10], the target named is Paired box protein Pax-6 (Homo sapiens) (UniProt P26367). Briefly: ATG_Pax6_CIS: Attagene CIS-FACTORIAL HepG2 Assay for human Paired Box 6 (PAX6) (AID 2282956). The note with it: HepG2 CIS-FACTORIAL PAX6 reporter transcription, RNA readout; actives raise or lower the signal. The procedure, abridged:
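Transient MRTU transfection of HepG2 → compound exposure 24 h → TriZol RNA, oligo(dT) RT → PCR, 6-FAM primer extension, HpaI cut → capillary electrophoresis; activity fitted both directions against DMSO.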

A short description of assay [11]: ATG_PXRE_CIS: Attagene CIS-FACTORIAL HepG2 Assay for human Pregnane X Receptor Element (PXRE) (AID 2282957). The note with it: HepG2 Attagene CIS-FACTORIAL PXRE reporter, mRNA; actives raise or lower the signal. The essentials: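 Cis-element reporter mRNA in human hepatoma HepG2 cells is measured 24 h post-dosing by RT-PCR, primer-extension labeling and capillary electrophoresis; gain or loss of signal is fitted relative to DMSO.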

Assay [12] is described as follows: ATG_PPRE_CIS: Attagene CIS-FACTORIAL HepG2 Assay for human Peroxisome Proliferator-activated Response Element (PPRE) (AID 2282958). To be noted: HepG2 PPRE cis-element reporter, Attagene transcription factor profiling; actives raise or lower the signal. The essentials:
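HepG2, transient MRTU transfection (cis promoter elements, endogenous TFs). 24 h dosing. RNA → oligo(dT) RT → PCR → 6-FAM primer extension → HpaI digest → CE. Bidirectional fit vs DMSO.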

Assay [13] is described as follows: ATG_RORE_CIS: Attagene CIS-FACTORIAL HepG2 Assay for human RAR-related Orphan Receptor Element (RORE) (AID 2282959). The note with it: HepG2 Attagene cis-factorial RORE reporter, mRNA; actives raise or lower the signal. The procedure, abridged:
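Transient MRTU transfection of human HepG2 liver cells (FuGene 6); 24 h compound exposure; TriZol RNA, oligo(dT) RT, PCR, FAM labeling, HpaI cut, CE fragment analysis. DMSO = negative control/baseline.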

A short description of assay [14]: ATG_Sox_CIS: Attagene CIS-FACTORIAL HepG2 Assay for human SRY-box transcription factor (SOX) (AID 2282960). To be noted: HepG2 Attagene cis-factorial SOX reporter, mRNA; actives raise or lower the signal. The procedure, abridged:
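Endogenous factor activity in human liver HepG2 cells carrying transfected cis-regulated reporter units. RNA taken 24 h post-dose, reverse-transcribed, PCR-amplified and sized by capillary electrophoresis. Gain or loss of signal fitted relative to DMSO.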

The target of assay [15] is Transcription factor Sp1 (Homo sapiens) (UniProt P08047). Briefly: ATG_Sp1_CIS: Attagene CIS-FACTORIAL HepG2 Assay for human Specificity Protein 1 (Sp1) (AID 2282961). The note with it: HepG2 Sp1 cis-reporter transcription, actives raise or lower the signal. The essentials:
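Transient MRTU-transfected HepG2, 24 h compound exposure. Total RNA → oligo(dT) RT → PCR of reporter → 6-FAM primer extension → HpaI digest → CE. Endpoint fitted both directions vs DMSO.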

The nature of assay [16]: ATG_SREBP_CIS: Attagene CIS-FACTORIAL HepG2 Assay for human Sterol Regulatory Element Binding (SREBP) (AID 2282962). To be noted: HepG2 Attagene cis-factorial SREBP reporter, mRNA; actives raise or lower the signal. The essentials:
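Transfected HepG2 (cis-regulated reporter library, endogenous TFs) → compound 24 h → total RNA → oligo(dT) RT → reporter-specific PCR → FAM primer extension, HpaI cut → CE fluorescence. Fit bidirectional vs DMSO.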

Assay [17] deals with Signal transducer and activator of transcription 3 (Homo sapiens) (UniProt P40763). Kind of assay: ATG_STAT3_CIS: Attagene CIS-FACTORIAL HepG2 Assay for human Signal Transducer and Activator of Transcription 3 (STAT3) (AID 2282963). To be noted: HepG2, Attagene cis-factorial STAT3 reporter transcription; actives raise or lower the signal. The essentials:
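After a 24 h compound incubation, total RNA from MRTU-transfected HepG2 cells was converted to cDNA and reporter sequences PCR-amplified, labelled and profiled by capillary electrophoresis. Gain and loss of signal were referenced to DMSO.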

Assay [18] can be described thus: ATG_TA_CIS: Attagene CIS-FACTORIAL HepG2 Assay for human TA Basal Promoter (AID 2282964). The note with it: HepG2 Attagene CIS-factorial TA basal promoter reporter; actives raise or lower the signal. The procedure, abridged:
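Cis-factorial format in HepG2: reporters report endogenous factors, not chimeric Gal4 fusions. After 24 h treatment, reporter transcripts were measured by RT-PCR-capillary electrophoresis fluorescence, analysed bidirectionally versus DMSO.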

For assay [19], the target named is Hypoxia-inducible factor 1-alpha (Homo sapiens) (UniProt Q16665). Kind of assay: ATG_HIF1a_CIS: Attagene CIS-FACTORIAL HepG2 Assay for human Hypoxia Inducible Factor 1 (HIF1A) (AID 2282951). The note with it: HepG2 Attagene cis-factorial HIF1a reporter transcription; actives raise or lower the signal. The essentials: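 Transient MRTU transfection of human HepG2 liver cells, 24 h compound treatment, then total RNA isolation, oligo(dT) reverse transcription, PCR amplification, fluorescent labelling and capillary electrophoresis of reporter fragments. Gain or loss relative to DMSO.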

Assay [20] is described as follows: ATG_PBREM_CIS: Attagene CIS-FACTORIAL HepG2 Assay for human Phenobarbital-responsive Enhancer Module (PBREM) (AID 2282955). The note with it: HepG2 PBREM cis-reporter, Attagene multiplexed transcription; actives raise or lower the signal. The essentials: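 Endogenous transcription factors in human liver HepG2 cells drive a PBREM cis-element reporter, whose transcript level after 24 h treatment is quantified by RT-PCR with capillary electrophoresis; activity fitted in both directions against DMSO.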

Sequence of Signal transducer and activator of transcription 3 (Homo sapiens) (P40763 whole entry, looked up): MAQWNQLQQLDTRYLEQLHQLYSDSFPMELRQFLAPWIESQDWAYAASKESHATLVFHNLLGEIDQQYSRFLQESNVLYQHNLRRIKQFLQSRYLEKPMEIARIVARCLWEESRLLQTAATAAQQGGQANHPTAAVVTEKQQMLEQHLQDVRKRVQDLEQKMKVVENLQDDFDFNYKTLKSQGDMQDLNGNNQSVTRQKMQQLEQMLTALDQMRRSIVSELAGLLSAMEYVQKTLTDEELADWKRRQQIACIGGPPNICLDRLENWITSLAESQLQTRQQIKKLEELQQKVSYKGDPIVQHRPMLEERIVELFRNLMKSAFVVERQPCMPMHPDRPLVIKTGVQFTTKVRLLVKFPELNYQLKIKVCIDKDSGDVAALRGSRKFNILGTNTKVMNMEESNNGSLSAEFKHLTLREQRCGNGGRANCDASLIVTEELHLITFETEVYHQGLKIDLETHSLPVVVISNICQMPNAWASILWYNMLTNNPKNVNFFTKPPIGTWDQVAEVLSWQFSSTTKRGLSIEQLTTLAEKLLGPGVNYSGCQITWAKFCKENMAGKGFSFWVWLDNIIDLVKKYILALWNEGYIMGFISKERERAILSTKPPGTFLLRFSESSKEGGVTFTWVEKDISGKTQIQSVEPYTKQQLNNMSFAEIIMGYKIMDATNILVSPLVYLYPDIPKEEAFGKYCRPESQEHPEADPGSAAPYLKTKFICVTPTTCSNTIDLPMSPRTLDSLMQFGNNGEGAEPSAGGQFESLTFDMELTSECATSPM
Sequence of Transcription factor Sp1 (Homo sapiens) (P08047 whole entry, looked up): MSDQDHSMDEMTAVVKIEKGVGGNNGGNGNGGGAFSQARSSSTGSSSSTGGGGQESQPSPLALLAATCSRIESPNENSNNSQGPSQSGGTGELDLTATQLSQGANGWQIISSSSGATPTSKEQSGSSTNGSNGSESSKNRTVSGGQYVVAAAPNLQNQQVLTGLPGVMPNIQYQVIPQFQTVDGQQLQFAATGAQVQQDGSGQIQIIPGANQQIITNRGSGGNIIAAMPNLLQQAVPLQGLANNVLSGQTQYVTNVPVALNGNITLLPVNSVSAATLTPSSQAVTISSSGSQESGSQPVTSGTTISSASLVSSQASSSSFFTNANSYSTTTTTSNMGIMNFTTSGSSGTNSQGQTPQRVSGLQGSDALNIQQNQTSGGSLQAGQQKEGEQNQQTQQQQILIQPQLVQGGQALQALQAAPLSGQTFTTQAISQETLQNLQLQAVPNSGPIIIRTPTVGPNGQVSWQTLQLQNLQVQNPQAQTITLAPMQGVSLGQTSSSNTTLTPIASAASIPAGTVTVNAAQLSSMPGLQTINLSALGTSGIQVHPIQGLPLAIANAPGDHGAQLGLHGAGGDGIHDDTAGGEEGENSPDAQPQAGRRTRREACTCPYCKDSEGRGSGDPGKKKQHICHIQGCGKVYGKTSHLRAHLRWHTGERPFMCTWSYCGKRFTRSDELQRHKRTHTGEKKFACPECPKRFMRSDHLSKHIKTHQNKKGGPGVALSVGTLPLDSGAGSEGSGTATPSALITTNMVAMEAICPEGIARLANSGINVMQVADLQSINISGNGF
Sequence of Heat shock factor protein 1 (Homo sapiens) (Q00613 whole entry, looked up): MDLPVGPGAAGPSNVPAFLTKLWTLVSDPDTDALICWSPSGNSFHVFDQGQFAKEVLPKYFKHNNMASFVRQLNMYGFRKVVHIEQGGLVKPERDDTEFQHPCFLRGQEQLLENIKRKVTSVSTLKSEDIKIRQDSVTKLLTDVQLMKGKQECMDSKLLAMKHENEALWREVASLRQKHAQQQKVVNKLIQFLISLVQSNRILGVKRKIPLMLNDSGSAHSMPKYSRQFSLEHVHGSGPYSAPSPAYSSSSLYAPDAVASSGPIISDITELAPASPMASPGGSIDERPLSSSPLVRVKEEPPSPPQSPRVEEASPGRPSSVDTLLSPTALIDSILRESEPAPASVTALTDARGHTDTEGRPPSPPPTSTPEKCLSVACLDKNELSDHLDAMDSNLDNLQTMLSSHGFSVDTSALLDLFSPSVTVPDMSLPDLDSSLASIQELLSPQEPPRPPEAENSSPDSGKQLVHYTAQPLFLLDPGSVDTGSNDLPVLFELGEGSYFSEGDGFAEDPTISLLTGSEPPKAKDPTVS
Sequence of Paired box protein Pax-6 (Homo sapiens) (P26367 whole entry, looked up): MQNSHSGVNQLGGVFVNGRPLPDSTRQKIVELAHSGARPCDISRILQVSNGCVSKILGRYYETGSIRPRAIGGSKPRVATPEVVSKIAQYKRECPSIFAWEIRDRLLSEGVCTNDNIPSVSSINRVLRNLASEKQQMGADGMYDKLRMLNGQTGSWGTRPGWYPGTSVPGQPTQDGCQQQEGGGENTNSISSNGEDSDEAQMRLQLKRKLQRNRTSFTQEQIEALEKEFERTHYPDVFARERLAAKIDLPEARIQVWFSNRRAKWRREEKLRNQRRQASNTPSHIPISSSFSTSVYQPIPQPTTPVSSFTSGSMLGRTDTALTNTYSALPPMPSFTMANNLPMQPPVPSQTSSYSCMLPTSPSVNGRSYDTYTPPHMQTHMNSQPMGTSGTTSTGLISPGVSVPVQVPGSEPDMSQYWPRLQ
Sequence of Bile acid receptor (Homo sapiens) (Q96RI1 whole entry, looked up, the tested form may be a part): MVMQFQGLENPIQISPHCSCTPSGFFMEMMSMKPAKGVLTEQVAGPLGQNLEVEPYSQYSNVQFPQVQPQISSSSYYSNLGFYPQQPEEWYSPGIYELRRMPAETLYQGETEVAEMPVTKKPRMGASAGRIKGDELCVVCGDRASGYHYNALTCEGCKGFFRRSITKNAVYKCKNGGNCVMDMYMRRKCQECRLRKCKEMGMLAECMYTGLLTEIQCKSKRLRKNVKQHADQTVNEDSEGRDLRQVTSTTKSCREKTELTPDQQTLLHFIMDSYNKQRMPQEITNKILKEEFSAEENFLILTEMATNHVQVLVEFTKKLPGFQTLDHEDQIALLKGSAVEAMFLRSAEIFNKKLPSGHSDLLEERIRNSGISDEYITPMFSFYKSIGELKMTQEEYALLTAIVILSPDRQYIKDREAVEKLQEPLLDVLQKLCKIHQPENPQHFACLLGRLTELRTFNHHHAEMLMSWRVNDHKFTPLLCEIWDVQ
Sequence of Hepatocyte nuclear factor 6 (Homo sapiens) (Q9UBC0 whole entry, looked up): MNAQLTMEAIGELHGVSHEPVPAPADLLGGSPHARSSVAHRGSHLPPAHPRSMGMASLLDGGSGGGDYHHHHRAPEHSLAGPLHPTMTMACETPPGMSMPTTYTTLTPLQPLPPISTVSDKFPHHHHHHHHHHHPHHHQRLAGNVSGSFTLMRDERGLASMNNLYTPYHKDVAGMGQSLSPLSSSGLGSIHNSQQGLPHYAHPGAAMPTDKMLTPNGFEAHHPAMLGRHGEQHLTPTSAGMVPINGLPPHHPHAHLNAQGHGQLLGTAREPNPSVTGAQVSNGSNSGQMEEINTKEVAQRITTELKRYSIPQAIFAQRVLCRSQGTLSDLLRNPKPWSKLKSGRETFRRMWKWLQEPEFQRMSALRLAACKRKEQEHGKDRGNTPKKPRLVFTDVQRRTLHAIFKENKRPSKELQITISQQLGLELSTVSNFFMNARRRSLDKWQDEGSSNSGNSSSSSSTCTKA
Sequence of Hypoxia-inducible factor 1-alpha (Homo sapiens) (Q16665 whole entry, looked up, the tested form may be a part): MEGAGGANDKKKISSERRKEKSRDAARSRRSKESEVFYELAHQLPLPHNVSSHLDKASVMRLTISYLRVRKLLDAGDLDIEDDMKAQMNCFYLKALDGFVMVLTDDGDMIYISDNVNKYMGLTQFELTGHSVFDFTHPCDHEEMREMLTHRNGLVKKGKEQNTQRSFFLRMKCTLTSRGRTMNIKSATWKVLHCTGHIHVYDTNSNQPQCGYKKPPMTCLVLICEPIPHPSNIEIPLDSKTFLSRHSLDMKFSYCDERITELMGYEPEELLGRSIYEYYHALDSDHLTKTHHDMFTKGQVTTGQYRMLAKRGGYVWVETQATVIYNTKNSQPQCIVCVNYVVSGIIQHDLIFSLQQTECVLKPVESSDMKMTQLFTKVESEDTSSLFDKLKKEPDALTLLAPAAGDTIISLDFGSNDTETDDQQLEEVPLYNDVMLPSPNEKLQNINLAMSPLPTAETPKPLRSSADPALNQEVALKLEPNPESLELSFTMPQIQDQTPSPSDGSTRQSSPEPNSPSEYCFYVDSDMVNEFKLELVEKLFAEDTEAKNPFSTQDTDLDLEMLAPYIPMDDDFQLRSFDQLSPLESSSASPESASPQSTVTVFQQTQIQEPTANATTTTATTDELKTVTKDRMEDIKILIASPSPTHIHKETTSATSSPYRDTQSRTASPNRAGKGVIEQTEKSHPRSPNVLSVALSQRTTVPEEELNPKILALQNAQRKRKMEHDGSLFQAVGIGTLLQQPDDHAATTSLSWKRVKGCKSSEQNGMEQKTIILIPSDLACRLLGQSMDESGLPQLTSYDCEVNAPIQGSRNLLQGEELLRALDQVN

As for `CCOC(=O)C(C)(C)Oc1ccc(Cl)cc1`, the compound was called inactive in assay [1], in assay [2], in assay [3], in [4], in [5] and in assay [6]. Moreover, the outcome in assay [7], in [8], in assay [9], in assay [10], in assay [11] and in assay [12] was inactive. The outcome in assay [13], in [14], in assay [15], in assay [16], in assay [17] and in [18] was inactive.

As for `CNC(=O)[C@H]1O[C@@H](n2cnc3c(NCc4cc(Cl)ccc4OCc4cc(C)no4)ncnc32)[C@H](O)[C@@H]1N`, the compound was called inactive in assay [1], in assay [2], in [3], in [4], in [5] and in assay [6]. The outcome in [19], in [8], in assay [9], in assay [20], in assay [10] and in assay [12] was inactive. In addition, the outcome in assay [13], in assay [14], in assay [15], in assay [16], in assay [17] and in assay [18] was inactive.

Consider `CC(CO)OC(C)CO` (centres undefined) (tested in a mixture with another compound), for which the outcome in assay [1], in assay [2], in assay [3], in assay [4], in assay [5] and in [6] was inactive. In addition, the call in assay [7], in assay [8], in assay [9], in assay [10], in assay [12] and in assay [13] was inactive. Further, the result in assay [14], in assay [15], in [16], in [17] and in [18] was inactive. Further, in assay [19], the AC50 is 4.72 µM (active).

Usually AC50 stands for the midpoint of the concentration-response curve, whichever way the signal moves.
